# Source: PubChem BioAssay (Tox21)
# Inconclusive results are not listed. The source made the active and inactive calls. The call rests on the fitted dose curve; in most records, active means well fitted inhibition curve with a large enough effect in the signal ratio in the repeat runs (not every such curve was filed as active); inconclusive means weak or mixed curves, or effect the other way; inactive means no such curve, though single readings can be large or run the other way; the % refers to the signal ratio.
# Target: Glucocorticoid receptor (Homo sapiens) (UniProt P04150)
# Test: qHTS assay to identify small molecule antagonists of the glucocorticoid receptor (GR) signaling pathway (AID 720692)
# Conditions: GR-bla HeLa, beta-lactamase FRET ratio, dexamethasone-stimulated, 18 h; series mostly up to 58.5 µM; activity change, negative = inhibition: at the top concentration
# Text: U.S. Tox21 Program National Center for Advancing Translational Sciences [NCATS] NIH Chemical Genomics Center [NCGC] U.S. Environmental Protection Agency [EPA] National Institutes of Environmental Health Sciences [NIEHS] National Toxicology Program [NTP] U.S. Food and Drug Administration [FDA] Tox21 Assay Overview: The Glucocorticoid receptor (GR) is one of the members of the nuclear receptor family of ligand-dependent transcription factors. GR plays a critical role in carbohydrate, protein and lipid metabolisms and programmed cell death. CellSensor GR-bla HeLa cell line (Invitrogen) contains a beta-lactamase reporter gene under the control of the glucocorticoid response element stably integrated into HeLa cells, a cervical cancer cell line that expresses glucocorticoid receptor. The activation of the reporter gene under culture conditions can be detected by fluorescence intensity. This cell line has been used to screen the Tox21 10K compound library and to identify the compounds that inhibit the GR signaling.
# Tox21 Assay Protocol Summary: The GR-bla HeLa cells were dispensed at 1500 cells/5 ul/well in 1536-well black wall/clear bottom plates using a Multidrop Combi (ThermoFisher Scientific, Waltham, MA) dispenser. After the assay plates were incubated at a 37 C/5% CO2 incubator for 4 hours, 23 nL of compounds dissolved in DMSO, positive controls or DMSO only was transferred to the assay plate by a pintool station (Kalypsys, San Diego, CA), followed by addition of 1 uL of dexamethasone (5 nM, final concentration in the well). The plates were incubated at 37 C for 18 hours. After 1 uL of LiveBLAzerTM B/G FRET substrate was added using a Flying Reagent Dispenser (Aurora Discovery, San Diego, CA), the plates were incubated at room temperature for 2 hours, and fluorescence intensity was measured by an Envision plate reader (PerkinElmer, Shelton, CT).
# On the % scale 0 is the no-effect control and ±100 the full control effect.
# Chain of Glucocorticoid receptor (Homo sapiens) (P04150 whole entry, looked up): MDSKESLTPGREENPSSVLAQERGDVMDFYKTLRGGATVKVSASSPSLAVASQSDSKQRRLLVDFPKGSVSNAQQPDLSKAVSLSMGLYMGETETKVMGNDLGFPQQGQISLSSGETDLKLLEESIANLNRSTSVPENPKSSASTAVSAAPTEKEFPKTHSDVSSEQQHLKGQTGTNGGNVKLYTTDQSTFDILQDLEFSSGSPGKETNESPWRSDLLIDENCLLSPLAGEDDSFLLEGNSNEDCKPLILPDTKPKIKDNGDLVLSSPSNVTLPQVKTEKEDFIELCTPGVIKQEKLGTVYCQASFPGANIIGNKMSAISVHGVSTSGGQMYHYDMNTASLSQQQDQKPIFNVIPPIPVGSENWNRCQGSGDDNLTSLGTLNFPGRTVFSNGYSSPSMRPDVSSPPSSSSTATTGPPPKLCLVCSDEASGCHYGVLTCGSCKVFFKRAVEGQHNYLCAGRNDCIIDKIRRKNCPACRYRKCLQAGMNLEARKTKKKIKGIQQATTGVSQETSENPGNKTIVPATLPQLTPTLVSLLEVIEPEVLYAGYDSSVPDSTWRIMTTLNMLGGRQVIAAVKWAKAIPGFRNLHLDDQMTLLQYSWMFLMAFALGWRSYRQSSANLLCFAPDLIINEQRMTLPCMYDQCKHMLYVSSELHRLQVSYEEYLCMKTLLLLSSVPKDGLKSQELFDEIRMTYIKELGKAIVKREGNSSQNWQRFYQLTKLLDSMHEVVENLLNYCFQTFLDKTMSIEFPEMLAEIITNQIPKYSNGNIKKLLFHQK
Compound,"activity change, negative = inhibition",Potency
CC1=C2[C@H](/C=C(\C)C(=O)O)CC[C@@H](C)[C@H]2CC1,26.7% [at 78.9 µM] (inactive),–
O=C1C=CC(=O)O1,-6.4% [at 78.9 µM] (inactive),–
CC(C)CC(=O)OCc1ccccc1,0.498% (inactive),–
CC(C)C[C@H](NC(=O)OCC1c2ccccc2-c2ccccc21)C(=O)O,-16.8% (inactive),–
Cc1cc(S(=O)(=O)O)c(N)cc1Cl,12.6% [at 78.9 µM] (inactive),–
CC(=O)N(CC(O)CN(C(C)=O)c1c(I)c(C(=O)NCC(O)CO)c(I)c(C(=O)NCC(O)CO)c1I)c1c(I)c(C(=O)NCC(O)CO)c(I)c(C(=O)NCC(O)CO)c1I (stereo not given),25.6% [at 27 µM] (inactive),–
CCC(=O)Nc1ccc(O)cc1,0.247% (inactive),–
O=C1N(c2ccccc2)c2ccccc2C1(Cc1ccncc1)Cc1ccncc1,-22.1% (inactive),–
OCC(CBr)(CBr)CBr,7.84% (inactive),–
CCOc1ccccc1N,-15.7% (inactive),–
CC(C)(C)c1ccc(OC(=O)c2ccccc2O)cc1,0.846% (inactive),–
CCCCCCCCCC#N,-4.1% (inactive),–
CC[C@H]1CC[C@H](NCc2cc3c(cc2OC)[C@H]2C[C@H]2C(=O)N3C)[C@H](c2ccccc2)N1,3.34% (inactive),–
CCOc1ccc(NS(=O)(=O)c2ccc(N)cc2)nn1,-8.67% (inactive),–
FC(F)(F)C(F)(F)C(F)(F)C(F)(F)C(F)(F)C(F)(F)C(F)(F)C(F)(F)Br,8.29% (inactive),–
CN(C)Cc1ccccc1,–,inactive
COc1ccc(Nc2ccc(OC)cc2)cc1,9.32% [at 78.9 µM] (inactive),–
C[C@]12C(=O)OC(=O)[C@H]1[C@H]1C=C[C@@H]2C1,-10.8% [at 78.9 µM] (inactive),–
O=C1Nc2ccc([N+](=O)[O-])cc2C1=O,-14.1% (inactive),–
CC(C)Nc1nc(N)nc(Cl)n1,-3.5% (inactive),–

Compound,"activity change, negative = inhibition",Potency
Oc1ccccc1F,-16.8% (inactive),–
C=CCCCCCCCCO,2.42% (inactive),–
CC1(C)S[C@@H]2[C@H](NC(=O)C(C(=O)O)c3ccccc3)C(=O)N2[C@H]1C(=O)O (stereo not given in full),-5.49% (inactive),–
C1CCOC1,-17.4% [at 78.9 µM] (inactive),–
CC(C)(C)c1cccc(O)c1,-2.24% (inactive),–
CC1=C(O)C(=O)OC1C (stereo not given),-8.91% (inactive),–
Cc1ccc(C)c(N)c1,-20.1% (inactive),–
CC(CNC1CCCCC1)OC(=O)c1ccccc1 (stereo not given),15.2% [at 27 µM] (inactive),–
NCCC(O)(P(=O)(O)O)P(=O)(O)O,-2.25% (inactive),–
CCOC(=O)c1ccccc1O,–,inactive
OCCN(CCO)c1ccccc1,1.48% (inactive),–
CC1(O)CSC(C)(O)CS1 (stereo not given),-1.42% (inactive),–
CN1CCN(c2c(F)cc3c(=O)c(C(=O)O)cn(CCF)c3c2F)CC1,0.976% (inactive),–
CC(C)C(=O)OC/C=C/c1ccccc1,-9.91% (inactive),–
C=CCc1cc(OC)c(O)c(C(=O)NCCO)c1,-4.27% (inactive),–
CO[Si](C)(C)OC,-11.6% (inactive),–
C[C@@H]1CN(c2c(F)c(N)c3c(=O)c(C(=O)O)cn(C4CC4)c3c2F)C[C@H](C)N1,2.69% (inactive),–
Cc1cc2nc(N)sc2cc1C,-26.4% [at 78.9 µM] (inactive),–
COc1cc2c(cc1N)oc1ccccc12,-10.1% [at 78.9 µM] (inactive),–
CCCC1CCC(=O)O1 (stereo not given),-0.352% (inactive),–
